Consider ten molecules from the supplement of paper PMC7380943.
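Note: compound given one day before doxycycline, which switches on I-SceI endonuclease expression to create double-strand breaks within the integrated reporter.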

The assay concerns CLZ3 (HCA2 human fibroblast dual HR-NHEJ reporter). Description: HR repair efficiency (tdTomato+ cells) relative to control (log10 fold); higher = more homologous recombination. To be noted: 5 µM; doxycycline 0.5 ug/mL.
Turning to `C/C=C1/[C@H](O[C@@H]2O[C@H](CO)[C@@H](O)[C@H](O)[C@H]2O)OC=C(C(=O)OC)[C@H]1CC(=O)OCCc1ccc(O)c(O)c1` [Oleuropein], the “HR repair efficiency (log10)” value came out at 0.0478.
As for `CCCCC[C@H](O)CC(=O)CCc1ccc(O)c(OC)c1` [6-Gingerol], the “HR repair efficiency (log10)” value was determined as 0.0839.
Under `C[C@@H]1CC[C@@]2(OC1)O[C@H]1C[C@H]3[C@@H]4CC[C@H]5C[C@@H](O)CC[C@]5(C)[C@H]4CC[C@]3(C)[C@H]1[C@@H]2C` [Tigogenin] stands 0.0468.
Take `COc1cc(-c2cc(=O)c3c(O)c(OC)c(O)cc3o2)ccc1O` [Jaceosidin]: the “HR repair efficiency (log10)” value is -0.105.
The same measure for `CC[C@@H]1[C@H]2CCCCN3[C@H]2[C@H](C[C@H]3[C@@H]2C[C@H](C)C(=O)O2)[C@@H]2[C@H]1OC(=O)[C@H]2C` [Tuberostemonine]: -0.0247; for `O=C(O)c1ccc(O)c(O)c1` [3,4-Dihydroxybenzoic acid]: -0.033.
Under `Oc1ccc2c(c1)OC[C@]1(O)Cc3cc(O)c(O)cc3[C@H]21` [Brazilin] stands -0.00638.
In the case of `COC(=O)c1ccc(O)cc1` [Methylparaben], the “HR repair efficiency (log10)” value was found to be 0.0479.
The same measure for `CC(C)(O)CCc1c(O)cc(O)c2c(=O)c(O)c(-c3ccc(O)cc3)oc12` [Noricaritin]: -0.128; for `C[C@@H](CC[C@@]1(O)O[C@H]2C[C@H]3[C@@H]4CC[C@@H]5C[C@@H](O[C@@H]6O[C@H](CO)[C@H](O)[C@H](O)[C@H]6O[C@@H]6O[C@H](CO)[C@@H](O)[C@H](O)[C@H]6O)CC[C@]5(C)[C@H]4CC[C@]3(C)[C@H]2[C@@H]1C)CO[C@@H]1O[C@H](CO)[C@@H](O)[C@H](O)[C@H]1O` [Timosaponin b- II]: -0.131.
